Test results taken from PubChem BioAssay (NCATS).
Results filed as inconclusive are left out. Activity calls are given as the source filed them. Unless noted, calls follow the shape of the full dose curve.

Key:
[1] = qHTS for Inhibitors of the Functional Ribonucleoprotein Complex (vRNP) of Lassa (LASV) Arenavirus: LASV Primary Screen - GLuc reporter signal (AID 1347082; calls by dose curve; tested in HEK293 reporter line; also: nearly all actives have a fitted effect of over 60% in size)
[2] = qHTS for Inhibitors of the Functional Ribonucleoprotein Complex (vRNP) of Lassa (LASV) Arenavirus: Viability assay - alamar blue signal for LASV Primary Screen (AID 1347083; calls by dose curve; tested in HEK293 reporter line; also: nearly all actives have a fitted effect of over 80% in size)
[3] = qHTS for Inhibitors of the Functional Ribonucleoprotein Complex (vRNP) of Lymphocytic Choriomeningitis Arenaviruses (LCMV): Viability assay - alamar blue signal for LCMV Primary Screen (AID 1347085; calls by dose curve; tested in HEK293 reporter line; also: nearly all actives have a fitted effect of over 80% in size)
[4] = target: Nucleoprotein (Lymphocytic choriomeningitis virus (strain Armstrong)) (UniProt P09992); experiment: qHTS for Inhibitors of the Functional Ribonucleoprotein Complex (vRNP) of Lymphocytic Choriomeningitis Arenaviruses (LCMV): LCMV Primary Screen - GLuc reporter signal (AID 1347086); also: nearly all actives have a fitted effect of over 70% in size
Nucleoprotein (Lymphocytic choriomeningitis virus (strain Armstrong)), sequence (P09992 whole entry, looked up): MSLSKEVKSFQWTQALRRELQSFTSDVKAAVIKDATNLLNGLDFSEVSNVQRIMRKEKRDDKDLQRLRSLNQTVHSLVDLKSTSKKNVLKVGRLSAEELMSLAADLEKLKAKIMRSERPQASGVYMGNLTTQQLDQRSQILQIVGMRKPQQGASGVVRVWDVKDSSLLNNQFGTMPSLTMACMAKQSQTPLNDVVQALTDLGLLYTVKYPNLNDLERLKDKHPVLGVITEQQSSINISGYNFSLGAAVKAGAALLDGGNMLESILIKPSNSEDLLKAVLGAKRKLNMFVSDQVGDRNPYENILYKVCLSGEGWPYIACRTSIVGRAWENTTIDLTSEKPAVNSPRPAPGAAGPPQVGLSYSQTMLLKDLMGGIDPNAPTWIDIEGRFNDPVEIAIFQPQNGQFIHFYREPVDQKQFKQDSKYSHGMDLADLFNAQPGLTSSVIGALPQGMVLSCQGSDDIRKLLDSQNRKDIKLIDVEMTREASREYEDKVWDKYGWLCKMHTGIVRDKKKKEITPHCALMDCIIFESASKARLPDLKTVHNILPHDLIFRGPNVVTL
% is scaled to controls: 0 for no effect and ±100 for the full control effect.
Also: series mostly up to about 57 µM.

Cn1c2c(c(=O)c3ccccc31)C[C@@H](O)C(C)(C)O2
inactive: Potency [1] | Potency [2] | Potency [3] | Potency [4]

CC(c1c(O)c2ccccc2[nH]c1=O)C1(C)CCC(O)C(C)(C)O1 (stereo unspecified)
inactive: Potency [1] | Potency [2] | Potency [3] | Potency [4]

CC=C(C)C(=O)OC1CCN2CC=C(COC(=O)C(O)(C(C)OC)C(C)(C)O)C12 (stereo unspecified)
inactive: Potency [1] | Potency [2] | Potency [3] | Potency [4]

COc1cc(C)cc(O)c1
inactive: Potency [1] | Potency [2] | Potency [3] | Potency [4]

CC(C)=CCC/C(C)=C/COc1c2occc2cc2ccc(=O)oc12
inactive: Potency [1] | Potency [2] | Potency [3] | Potency [4]

OCC(O)C(O)C(O)CO (stereo unspecified)
inactive: Potency [1] | Potency [2] | Potency [3] | Potency [4]

COc1cc2c(cc1O)CC[n+]1cc3c(OC)c(OC)ccc3cc1-2
inactive: Potency [1] | Potency [2] | Potency [3] | Potency [4]

CC/C=C\C[C@H](O)/C=C/C=C\C/C=C\C/C=C\CCCC(=O)O
inactive: activity change, negative = inhibition [1] -0.193% [at 0.757 µM] | activity change, negative = reduced viability [2] 19.4% [at 0.757 µM] | activity change, negative = lower viability [3] 7.46% [at 0.757 µM] | activity change, negative = inhibition [4] 12.1% [at 0.757 µM]

CC1=CC2=C(C=O)C(=O)C(C)(O)C(O)C2=CO1 (stereo unspecified)
inactive: Potency [1] | Potency [2] | Potency [3] | Potency [4]

CCN1C[C@]2(CO)CC[C@H](OC)[C@@]34C5C[C@H]6[C@H](OC)C5[C@](O)(C[C@H]6OC)[C@@](O)(C(OC)C23)[C@@H]14 (stereo partly specified)
inactive: Potency [1] | Potency [2] | Potency [3] | Potency [4]

COc1ccc(-c2coc3cc(O)ccc3c2=O)cc1OC
inactive: Potency [1] | Potency [2] | Potency [3] | Potency [4]

CCCO
inactive: Potency [1] | Potency [2] | Potency [3] | Potency [4]

CCCCCc1c2c(cc(O)c1C(=O)O)OC(=O)c1cc(C(=O)CCCC)c(OC)cc1O2
inactive: Potency [1] | Potency [2] | Potency [3] | Potency [4]

CO[C@H]1C=CO[C@@]2(C)Oc3c(C)c(O)c4c(O)c(c(C=NN5CCN(C)CC5)c(O)c4c3C2=O)NC(=O)C(C)=CC=C[C@H](C)[C@H](O)[C@@H](C)[C@@H](O)[C@@H](C)[C@H](OC(C)=O)[C@H]1C
inactive: Potency [1] | Potency [2] | Potency [3] | Potency [4]

CCCCCCOC(=O)c1ccccc1
inactive: Potency [1] | Potency [2] | Potency [3] | Potency [4]

O=C(O)c1ccccc1Cc1ccccc1
inactive: Potency [1] | Potency [2] | Potency [3] | Potency [4]

C=C1C(=O)OC2C1C(OC(=O)C(C)=CC)CC(=C)C1C(O)C3OC3(C)C21O (stereo unspecified)
inactive: Potency [1] | Potency [2] | Potency [3] | Potency [4]

CC(C)=CCC[C@](C)(O)C1CC[C@]2(C)C1[C@H](O)CC1[C@@]3(C)CC[C@H](O[C@@H]4O[C@H](CO)[C@@H](O)[C@H](O)[C@H]4O[C@@H]4O[C@H](CO)[C@@H](O)[C@H](O)[C@H]4O)C(C)(C)C3CC[C@]12C (stereo partly specified)
inactive: Potency [1] | Potency [2] | Potency [3] | Potency [4]

CCOC(=O)CC(C)C
inactive: Potency [1] | Potency [2] | Potency [3] | Potency [4]
